ALOX12 inh: ALOX12 (human) lipoxygenase inhibition. Potency, µM (highest dose often 108 µM), for inactives: at the top dose activity change, negative = inhibition, hits mostly inhibitors. actives 1.1% (n = 580,000). AID 1671190. purified 12hLO, xylenol orange hydroperoxide absorbance. P18054
Target sequence (P18054 whole entry, looked up): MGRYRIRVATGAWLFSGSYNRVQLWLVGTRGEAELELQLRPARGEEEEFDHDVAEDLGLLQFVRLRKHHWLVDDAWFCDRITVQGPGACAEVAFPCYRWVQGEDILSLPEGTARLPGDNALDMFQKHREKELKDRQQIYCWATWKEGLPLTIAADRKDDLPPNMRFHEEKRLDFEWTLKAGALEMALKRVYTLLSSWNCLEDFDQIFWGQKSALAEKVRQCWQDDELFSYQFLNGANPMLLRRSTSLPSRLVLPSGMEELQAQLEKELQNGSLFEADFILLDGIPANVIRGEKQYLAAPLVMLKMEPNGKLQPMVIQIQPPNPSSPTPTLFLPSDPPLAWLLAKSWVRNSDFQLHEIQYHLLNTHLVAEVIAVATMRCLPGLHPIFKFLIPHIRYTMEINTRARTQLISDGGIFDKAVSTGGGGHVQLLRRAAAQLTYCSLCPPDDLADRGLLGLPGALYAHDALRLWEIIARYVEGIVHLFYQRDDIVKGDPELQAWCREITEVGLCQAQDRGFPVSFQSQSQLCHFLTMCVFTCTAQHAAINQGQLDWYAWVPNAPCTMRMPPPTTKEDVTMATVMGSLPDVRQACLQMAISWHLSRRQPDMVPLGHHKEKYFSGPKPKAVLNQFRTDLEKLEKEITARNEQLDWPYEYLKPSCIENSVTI
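Hydroperoxide product was detected by ferrous iron/xylenol orange as the 573 to 405 nm absorbance ratio. Arachidonic acid at 40 uM (final) was turned over for 30 min at room temperature by 150 nM human 12hLO, pH 7.0 Hepes buffer, after 15 min compound preincubation.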
PLK1 PBD inh: blocks phosphopeptide binding to human PLK1 polo-box domain; Potency, µM, without a hit: max response, negative = inhibition, actives largely listed as inhibitors; P53350; Plk1 PBD binding of FITC phosphopeptide, fluorescence polarization; actives 2.8% (n = 360,000); also: series mostly up to about 57 µM; nearly all actives have a fitted effect of over 65% in size
Sfp PPTase inh: blocks B. subtilis Sfp PPTase activity; Q9F4F7; Biochemical Sfp PPTase activity, qHTS; Potency, µM, without a hit: largest response in the series, negative = inhibition, hits mostly inhibitors; actives 3.5% (n = 310,000); AID 1490;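 also: the enzyme is Sfp with the accession as filed and its product quenches rhodamine fluorescence; 0% = enzyme reaction without inhibitor and -100% = no enzyme wells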
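Fluorescence-quenching assay with 15 nM Sfp, 5 uM rhodamine-CoA and 12.5 uM BHQ-2-labelled ybbR peptide in pH 7.6 Hepes/MgCl2 buffer. Enzyme was pre-incubated with compound for 15 min at room temperature. Rate was taken from the 30-min fluorescence change (525/598 nm).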
VDR inhibitor: inhibitors of human vitamin D receptor | P11473 | VDR-SRC2-3 peptide fluorescence polarization, 2 h | Potency, µM, for the others: max response, negative = inhibition, actives largely listed as inhibitors | actives 0.93% (n = 400,000) | AID 504847
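The screen uses fluorescence polarization to detect compounds that interfere with recruitment of the SRC2-3 coactivator peptide to VDR; plates are read after 2 h at room temperature.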
TbPYK inh: confirmation of Trypanosoma brucei pyruvate kinase inhibitors; shares compounds with PLK1 PBD inh; recombinant TbPYK, Kinase-Glo ATP luminescence; Potency, µM (top dose mostly 76.9 µM), for inactives: top-dose activity change, negative = inhibition, most hits filed as inhibitors; actives 67% (n = 890); also: nearly all actives have a fitted effect of over 70% in size
TbPYK orthogonal: orthogonal confirmation of Trypanosoma brucei pyruvate kinase inhibitors. shares compounds with PLK1 PBD inh. recombinant TbPYK, ADP-Glo luminescence, 60 min. Potency, µM (highest dose often 76.9 µM), for the others: top-dose activity change, negative = inhibition, most hits filed as inhibitors. actives 62% (n = 890); also: nearly all actives have a fitted effect of over 75% in size
Numbers without * were called inactive; [ ] = dose if it differs, or a comment. Sampled rows, rich in hits. Any-hit rate of the full collection: about 4.2%. Calls follow the shape of the dose curve; as a rule, active = well fitted curve in the direction sought with a large enough effect; inconclusive = small, poorly fitted or top-dose-only effect, or another doubt; inactive = no such curve, though single readings can be large; an effect the other way counts as inactive or inconclusive. Unless noted, % is scaled to controls: 0 for no effect and ±100 for the full control effect; potency is read from the fitted curve at half-maximal effect.

CCCCCn1c(=O)c(C(=O)Nc2ccccc2S(N)(=O)=O)c(O)c2ccccc21 was read as ALOX12 inh 35%, PLK1 PBD inh -9%, Sfp PPTase inh 28% and VDR inhibitor -3%.
Screening COc1cc(C=C2C(=O)NC(=O)NC2=O)cc(OC)c1OC returned ALOX12 inh 0%, PLK1 PBD inh 11µM*, Sfp PPTase inh 32µM*, VDR inhibitor inconclusive, TbPYK inh 14µM* and TbPYK orthogonal 28µM*.
CC(N)C(=O)c1ccco1 (configuration not stated) was read as ALOX12 inh 5%, PLK1 PBD inh -2%, Sfp PPTase inh 20% and VDR inhibitor 0%.
For O=C1NC(=O)C(=Cc2ccc(N3CCOCC3)cc2)C(=O)N1 the results were ALOX12 inh -11%, PLK1 PBD inh 9.5µM*, Sfp PPTase inh -8%, VDR inhibitor 26%, TbPYK inh 25µM* and TbPYK orthogonal inconclusive.
COc1cc(C(=O)O)cc(OC)c1OC was read as ALOX12 inh 22%, PLK1 PBD inh -1% and VDR inhibitor -9%.
Screening CC(=O)Nc1ccc(OCCF)cc1 returned ALOX12 inh 16%, PLK1 PBD inh -6%, Sfp PPTase inh 17% and VDR inhibitor -13%.
For CC(=O)Nc1ccc(C=C2C(=O)NC(=O)NC2=O)cc1 the results were ALOX12 inh inconclusive, PLK1 PBD inh -29%, VDR inhibitor inconclusive, TbPYK inh 16µM* and TbPYK orthogonal 18µM*.
Screening O=C(CCn1c(=O)oc2ccccc21)N1CCC2(CC1)OCCO2 returned ALOX12 inh 33%, PLK1 PBD inh -6%, Sfp PPTase inh -11%, VDR inhibitor 8%, TbPYK inh 3% and TbPYK orthogonal -8%.
O=c1[nH]c(=S)n(Cc2ccco2)c(O)c1C=NCc1cccs1 was read as ALOX12 inh -2%[57.4 µM], PLK1 PBD inh -26%, Sfp PPTase inh -1%, VDR inhibitor 1%, TbPYK inh inconclusive and TbPYK orthogonal -29%.
